Assay outcomes: PubChem, Broad Institute
dFosB act-1: enhances mouse delta FosB homodimer DNA binding; P13346; purified delta FosB, TAMRA-CDK5 oligo fluorescence polarization; percent of positive-control signal above neutral wells; activation, % at 25 µM; hit rate 0.99% among 340,000; AID 493131;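 active = mean activation above about 17%, with every replicate also reaching it, limit read from the data, passing the limit was not always enough; inconclusive = only one of the two conditions met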
AF4-AF9 inh: inhibitors of human MLL-AF4/AF9 interaction; hit rate 0.47% among 350,000; AID 651704; inhibition, % at 10 µM; AlphaScreen, biotin-AF4 peptide binding to FLAG-AF9;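 active = every replicate reaching a set inhibition limit, whatever the replicate mean, cut at about 25% in these data; inconclusive = mean inhibition reaches that limit but some replicates miss it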;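 note: 0% = plate neutral control median and 100% = total signal loss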
DENV2 CPE rescue: protects cells from dengue virus 2 cytopathic effect. DENV2-infected cells, cytopathic effect rescue, plate reader. CPE inhibition, % at 9.99 µM. hit rate 1.7% among 350,000; in the data active = CPE inhibition above about 20%, passing the limit was not always enough; inconclusive = no clear call, values can overlap the other calls; tested in BHK-21 cells;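 note: 0% = median of neutral control wells and 100% = median of positive control wells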
GSIS activator: primary screen for activators of insulin secretion dependent on glucose, INS-1E cells, GLuc reporter luminescence; INS-1E GLuc reporter insulin secretion, 2-3 h; activation, % at 16.6 µM; hit rate 0.61% among 370,000;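 active = lowest replicate activation of at least 40%, so every replicate reaches that level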;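 note: 0% = median of neutral control wells and 100% = median of IBMX positive control wells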
RAD54 inh: RAD54 (human) branch migration inhibition | Q92698 | RAD54 Holliday junction branch migration, FAM/BHQ fluorescence | inhibition, % at 10.4 µM | hit rate 0.14% among 360,000 | AID 602329;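 active = mean normalized replicate activity at least 40 and at least half of replicates scoring 40 or more; inconclusive = only one of the two criteria met; inactive = mean below 40 and under half of replicates reaching 40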;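 note: 0% = median of neutral control wells and 100% = median of positive control wells; inhibitors cause a drop in the FAM fluorescence signal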
Target sequence (Q92698 whole entry, looked up): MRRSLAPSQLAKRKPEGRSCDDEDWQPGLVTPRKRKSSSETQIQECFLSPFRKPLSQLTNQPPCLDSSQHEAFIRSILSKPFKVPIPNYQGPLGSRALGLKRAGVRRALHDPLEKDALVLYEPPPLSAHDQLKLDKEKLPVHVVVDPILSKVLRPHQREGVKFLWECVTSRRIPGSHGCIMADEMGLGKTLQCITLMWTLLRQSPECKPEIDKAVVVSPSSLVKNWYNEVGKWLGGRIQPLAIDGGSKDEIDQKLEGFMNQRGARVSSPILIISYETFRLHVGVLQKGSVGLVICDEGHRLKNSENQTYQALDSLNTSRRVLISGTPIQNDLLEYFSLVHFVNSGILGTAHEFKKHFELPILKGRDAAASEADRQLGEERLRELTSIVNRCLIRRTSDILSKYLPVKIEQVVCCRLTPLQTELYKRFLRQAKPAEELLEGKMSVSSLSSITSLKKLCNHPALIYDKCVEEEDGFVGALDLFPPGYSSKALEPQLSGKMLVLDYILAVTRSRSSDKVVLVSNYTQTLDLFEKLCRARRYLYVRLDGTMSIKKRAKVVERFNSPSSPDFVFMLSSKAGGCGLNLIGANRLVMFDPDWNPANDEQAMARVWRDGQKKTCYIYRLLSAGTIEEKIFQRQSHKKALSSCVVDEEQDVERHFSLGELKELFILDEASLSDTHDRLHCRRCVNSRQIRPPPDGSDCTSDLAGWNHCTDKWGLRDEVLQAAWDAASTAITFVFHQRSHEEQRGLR
RAD52 inh: inhibitors of human RAD52 DNA annealing; P43351; recombinant RAD52 DNA annealing, FRET fluorescence; inhibition, % at 18.7 µM; hit rate 0.46% among 360,000; AID 651710;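 active = every replicate showing at least 50% inhibition; inconclusive = mean inhibition at least 50% but not in every replicate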
dFosB act-2: delta FosB (mouse) homodimer activation; AID 588690; shares compounds with dFosB act-1; 2,400 tested, under 10 active; purified delta FosB, TAMRA-CDK5 oligo fluorescence polarization; normalised: neutral wells 0, positive control 100; activation, % at 24.9 µM;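 active = highest replicate activation at or above 34% and every replicate reaching that threshold; inconclusive = meets only one of the two criteria; inactive = meets neither criterion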;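 note: higher polarization means more probe DNA bound by delta FosB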
* marks the source's active call; other numbers are inactive results; u = inconclusive; x = not tested or not shown. Rows were chosen to be rich in hits. Some 3.1% of all compounds tested hit in one or more screens of this group.

SMILES	dFosB act-1	AF4-AF9 inh	DENV2 CPE rescue	GSIS activator	RAD54 inh	RAD52 inh	dFosB act-2
COc1ccc(-c2cc(C(=O)Nc3ccccc3N3CCOCC3)c3ccccc3n2)cc1OC	26.8*	-0.8	2.9	7.7	1.6	2.6	-1.0
Cc1ccc2c(c1)NC(=O)c1cc([N+](=O)[O-])ccc1O2	31.4*	-2.2	-1.1	7.1	x	-11.7	2.3
Cc1cccc(-c2ccc(C3[C@H]4CNC[C@@H]3N4S(=O)(=O)c3ccccc3C)cc2)c1 (stereo partly drawn)	x	1.0	17.6	-9.5	x	-102.3	x
CCOC(=O)c1cnc(SCC(=O)Nc2sc(C)c(C)c2C#N)nc1N	45.0*	x	x	340.0	-12.6	x	-1.3
C[C@H]1CN([C@@H](C)CO)C(=O)Cc2cc(NC(=O)Nc3cccc4ccccc34)ccc2O[C@H]1CN(C)C	x	-0.3	-2.1	10.3	7.6	10.6	x
O=C(CSCc1nc2c(nnn2Cc2ccc(F)cc2)c(=O)[nH]1)Nc1c(Cl)cc(Cl)cc1Cl	29.1*	0.1	-10.2	x	x	-0.5	-2.2
COc1ccc(S(=O)(=O)N2CCOCC2)cc1NC(=O)c1cccc2c(=O)c(C)c(-c3ccccc3)oc12	45.5*	8.6	-3.2	19.5	-7.2	-18.6	5.0
CCCCCC(=O)Nc1cc(N(C)C)nc2ccccc12	-7.0	x	x	x	-3.0	x	x
Cc1ccc(-c2nnc(SCC(=O)Nc3sc(C)c(C)c3C#N)n2C)cc1	100.2*	x	x	5.7	-6.7	x	1.9
C[C@@H]1CN([C@H](C)CO)C(=O)c2cc(NS(=O)(=O)c3ccccc3)ccc2O[C@@H](C)CCCCO[C@@H]1CN(C)S(=O)(=O)c1ccc(F)cc1	x	-1.7	8.6	-9.2	-21.3	12.1	x
CO[C@@H]1CN(C)C(=O)c2cc(NC(=O)NC3CCCCC3)ccc2OC[C@H](C)N(C)C[C@@H]1C	x	-0.1	1.7	5.8	-7.0	16.2	x
O=C(COC(=O)c1ccc(S(=O)(=O)N2CCCCC2)cc1)Nc1ccccc1	20.7*	-6.4	-7.1	x	0.6	-15.9	2.1
COc1ccc2nc(NC(=O)c3ccc4ncsc4c3)sc2c1	21.6*	x	x	x	-1.2	x	4.8
CN1C(=O)c2cc(NC(=O)Nc3ccccc3F)ccc2OC[C@H]2O[C@H](CC(=O)NCc3ccc(-c4ccccc4)cc3)CC[C@@H]21	x	-2.1	u	0.8	1.4	-18.2	x
O=S(=O)(c1cccs1)N1CCCCN2[C@H](C1)[C@H](c1ccc(Br)cc1)[C@@H]2CO	x	-2.8	-8.5	-12.0	3.4	-18.8	x
Cc1noc(C)c1NC(=O)Nc1ccc2c(c1)C(=O)N([C@H](C)CO)C[C@@H](C)[C@H](CN(C)S(=O)(=O)c1ccc(Cl)cc1)O2	x	-0.6	-0.1	25.5	20.1	10.3	x
CN1c2ccc(-c3ccc(F)cc3)cc2[C@H]2[C@H](CCN2C(=O)C2CCOCC2)[C@@H]1CO	x	3.4	-6.6	-4.1	1.0	1.9	x
Cc1ccc(S(=O)(=O)N2CCC(C(=O)N[C@H](C(=O)NCc3ccco3)C(C)C)CC2)cc1	17.7*	x	x	x	-4.7	x	-7.1
O=C(CSc1nnc(NC(=O)c2ccco2)s1)Nc1ccc(F)cc1	18.9*	-1.2	12.7	-5.5	4.8	4.3	-5.0
C=CCn1c(SCC(=O)Nc2ncc(Cc3ccc(Br)cc3)s2)nnc1-c1ccncc1	37.3*	-1.6	3.9	9.4	-13.7	-17.4	4.5
CCOC(=O)c1cnc(SCC(=O)Nc2cc(C(F)(F)F)ccc2N2CCOCC2)nc1N	20.5*	x	x	x	-4.3	x	-1.0
Oc1cc(NCCc2cccnc2)cc2cccnc12	-5.7	u	-3.7	-28.2	2.0	7.9	x
COc1ccc(OCc2nc(N)nc(Nc3ccccc3)n2)cc1	-7.7	x	x	x	1.5	x	x
O=c1c2ccccc2oc2ccc(NCCCn3ccnc3)cc12	0.8	3.4	2.3	-5.1	-11.3	-78.8	x
CCOc1ccc(CCN2C(=S)N([C@@H](CC(C)C)CN3CCCC3CN3C(=S)NC[C@@H]3Cc3ccc(O)cc3)C[C@@H]2Cc2ccccc2)cc1 (stereo partly drawn)	65.2*	-6.1	-10.6	8.0	-5.9	-31.6	3.8
O=C1CC(C(=O)Nc2ccccc2)S/C(=N\N=C\c2ccco2)N1 (stereo not drawn)	28.3*	x	x	8.7	-0.9	x	5.1
